Assay results: the supplement of paper PMC10338343
± gives the standard deviation.

Assays:
[1] = system: MILI (PIWIL2) piRISC loaded with L1MC piRNA (26 nt); experiment: pre-steady-state target cleavage rate (min^-1); guide: L1MC piRNA 5'p-UAACUAAAUACUAUGCAAGCUGUAGG; higher = faster piRNA-guided slicing of the target
Summary of the method: (§1)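 Cleave-'n-Seq: 1 nM active affinity-purified piRISC with one synthetic guide and 0.1 nM transcribed, DNA-blocked target RNA library were mixed, with or without 500 nM GTSF1 partner protein, in HEPES–potassium acetate buffer at 33 °C for 0–8 or 0–960 min. Uncleaved targets were sequenced and normalised to depth and to weakly complementary targets, three trials were pooled, and k3 was capped at 0.0001 min^-1. The pre-steady-state cleavage rate was fitted […].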

[2] = system: EfPiwi piRISC loaded with L1MC piRNA (26 nt); experiment: pre-steady-state target cleavage rate (min^-1); auxiliary factor: 500 nM Ephydatia muelleri Gtsf1; guide: L1MC piRNA 5'p-UAACUAAAUACUAUGCAAGCUGUAGG; MIWI and MILI are mouse PIWI proteins and EfPiwi is from a freshwater sponge; tags in brackets are library labels; higher = faster piRNA-guided slicing of the target
Summary of the method: as §1

[3] = auxiliary factor: 500 nM mouse GTSF1
[4] = auxiliary factor: none (no GTSF1)

Row | Sequence | pre-steady-state target cleavage rate [1, 3] | pre-steady-state target cleavage rate [1, 4] | pre-steady-state target cleavage rate [2]
1 | UCCUGCUACAGGAUGCAUAGUAUUUAGUAA | 0.301 ± 0.044 | 0.00446 ± 0.0019 | 0.00317 ± 0.0021
2 | UCCUGGAAGCAGCUUGCAUAGUAUUUAGUUA | 0.259 ± 0.016 | 0.0136 ± 0.0032 | 0.0569 ± 0.013
3 | UCCUGGAUGUGCUUGCAUUGUAUUUAGUUA | 0.0666 ± 0.013 | 0.00523 ± 0.0031 | 0.00484 ± 0.0027
4 | UCCUGCUAGAGCUAGCAUAGUAUUUAGUUA | 0.237 ± 0.031 | 0.00417 ± 0.0027 | 0.00618 ± 0.0016
5 | UCCUGGAACAGAUUGCAUAGUAUUUAGUUA | 0.284 ± 0.012 | 0.0113 ± 0.0023 | 0.0572 ± 0.014
6 | UCCUCCUACUGCUUGCAUAGUAUAUAGUUA | 0.179 ± 0.021 | 0.00372 ± 0.0022 | 0.0123 ± 0.0054
7 | UCCUCGAUCAGCUUGCAUAGUAUUUAGUAA | 0.269 ± 0.017 | 0.00809 ± 0.0023 | 0.00989 ± 0.0033
8 | UCCUGGUACAGCAUGCAUAGUUUUUAGUUA | 0.038 ± 0.015 | 0.00749 ± 0.0033 | 0.0046 ± 0.0027
9 | UCCUGGAUCAGCUUGCAUAGUAUCUAGUUA | 0.205 ± 0.02 | 0.00466 ± 0.0024 | 0.0167 ± 0.005
10 | UCCUGGAACAGCAUGCAUAGUAAUUAGUUA | 0.225 ± 0.017 | 0.00873 ± 0.0024 | 0.0139 ± 0.0048
11 | UCCUGGAUGAGUCUUGCAUAGUAUUUAGUUA | 0.105 ± 0.016 | 0.0093 ± 0.0029 | 0.00527 ± 0.0024
12 | UCCUGCUACAGCUUGGAUUGUAUUUAGUUA | 0.0899 ± 0.011 | 0.00506 ± 0.0023 | 0.00362 ± 0.002
13 | UCCUGGAUCAGCUCGCAUAGUAUUUAGUUA | 0.284 ± 0.019 | 0.00608 ± 0.0029 | 0.0549 ± 0.013
14 | UCCUCCUACAACUUGCAUAGUAUUUAGUUA | 0.266 ± 0.019 | 0.0079 ± 0.0018 | 0.0806 ± 0.024
15 | UCCUGGAUGAGCUUGCAUAGUAUUUACGUUA | 0.189 ± 0.031 | 0.00682 ± 0.0032 | 0.00466 ± 0.0026
16 | UCCUGGUACAGCUUGCAUAGUAUAUUGUUA | 0.146 ± 0.042 | 0.00411 ± 0.0035 | 0.00333 ± 0.0026
17 | UCCUGGAUCUGCUUGCAUAGUAUUAAGUUA | 0.204 ± 0.019 | 0.00478 ± 0.0026 | 0.00735 ± 0.0037
18 | UCCUGCUAGAGCUUGCUUAGUAUUUAGUUA | 0.162 ± 0.01 | 0.00643 ± 0.002 | 0.00554 ± 0.002
19 | UCCUGGUAGAGCUAGCAUAGUAUUUAGUUA | 0.216 ± 0.019 | 0.00986 ± 0.0028 | 0.00968 ± 0.0033
20 | UCCUGGUAGUGCUUGCAUAGUAUUUAGUUA | 0.184 ± 0.018 | 0.00947 ± 0.0025 | 0.0152 ± 0.0047

Row | Sequence | pre-steady-state target cleavage rate [1, 3] | pre-steady-state target cleavage rate [1, 4] | pre-steady-state target cleavage rate [2]
21 | UCCUGGAACAAGCUUGCAUAGUAUUUAGUUA | 0.224 ± 0.012 | 0.0116 ± 0.003 | 0.0156 ± 0.0043
22 | UCCUGCUACAGCUUGCAUAGUAUUUUAGUUA | 0.283 ± 0.023 | 0.0106 ± 0.0025 | 0.00822 ± 0.0026
23 | UCCUGGAUGAGCUUGCAUAGUAUUUAAGUUA | 0.153 ± 0.025 | 0.00993 ± 0.0029 | 0.0082 ± 0.0031
24 | UCCUGGUACAGCUUGCAUAGUAUUUAUGUUA | 0.147 ± 0.036 | 0.0114 ± 0.0044 | 0.00329 ± 0.0024
25 | UCCUGGUAGAGCUUGCAAAGUAUUUAGUUA | 0.109 ± 0.0077 | 0.00935 ± 0.0029 | 0.0322 ± 0.0099
26 | UCCUGGUUCAGCUUGCAUAGUAUUUAGUAA | 0.144 ± 0.028 | 0.00573 ± 0.0029 | 0.00696 ± 0.0035
27 | UCCUCCAACACCUUGCAUAGUAUUUAGUUA | 0.192 ± 0.022 | 0.00554 ± 0.0024 | 0.00954 ± 0.0038
28 | UCCUGCUACAGGUUGCAUAGUUUUUAGUUA | 0.0345 ± 0.007 | 0.0063 ± 0.0021 | 0.00998 ± 0.0028
29 | UCCUCCUACAGGUUGCAUAGUAUUUAGUAA | 0.233 ± 0.017 | 0.00603 ± 0.0015 | 0.00547 ± 0.0022
30 | UCCUGCUUCAGCUUGCAUAGUUUUUAGUUA | 0.0646 ± 0.011 | 0.00355 ± 0.0025 | 0.00715 ± 0.0025
31 | UCCUGGUAGAGCUUGCAUAGUUUUUAGUUA | 0.0231 ± 0.005 | 0.00498 ± 0.0023 | 0.0049 ± 0.0026
32 | UCCUGCUAGUGCUUGCAUAGUAUUUAGUUA | 0.0937 ± 0.017 | 0.00303 ± 0.0022 | 0.00363 ± 0.0014
33 | UCCUGGUACAGCUUGUAUAGUAUUUAGUUA | 0.242 ± 0.017 | 0.0121 ± 0.0031 | 0.0177 ± 0.0048
34 | UCCUGGAUCAGCUAGCAUAGUAAUUAGUUA | 0.152 ± 0.015 | 0.00502 ± 0.0022 | 0.00458 ± 0.0024
35 | UCCUGGAUGAGCUUGCAUAGUAUUUAGAUA | 0.135 ± 0.031 | 0.00291 ± 0.0024 | 0.00326 ± 0.0019
36 | UCCUCCUACAGCUUGCAUAGUUAUUUAGUUA | 0.0152 ± 0.0067 | 0.00383 ± 0.0024 | 0.00556 ± 0.0031
37 | UCCUGGAUGUCCUUGCAUAGUUUUUAGUUA | 0.0125 ± 0.0057 | 0.00594 ± 0.0021 | 0.00455 ± 0.003
38 | UCCUCCUACAGCUUGCAUAGUCAUUUAGUUA | 0.0182 ± 0.0076 | 0.00422 ± 0.0022 | 0.00268 ± 0.0025
39 | UCCUCCUACAGCUUGCAUAGUUUUUAGUUA | 0.0632 ± 0.011 | 0.00455 ± 0.0023 | 0.00894 ± 0.003
